Reference: PubChem BioAssay (NCI)
The panel holds about 83,000 compounds, 20% with a hit somewhere; the sample as a whole holds those more often.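 Single-dose data. Exposure time 48 hours. Values below 10 considered active.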 Values without a mark were called inactive. Active and inactive are the calls of the source.

What was measured:
Test in all cases: NCI-60 one-dose screen, 48 h (100 = growth as untreated, 0 = no growth, -100 = all killed)
Conditions in all cases: 10 µM unless noted
[1] = test system: T-47D breast
[2] = test system: BT-549 breast
[3] = test system: MDA-MB-435 melanoma
[4] = test system: SW-620 colon
[5] = test system: MCF7 breast
[6] = test system: HCT-116 colon
[7] = test system: HCC-2998 colon
[8] = test system: KM12 colon

SMILES	growth [1]	growth [2]	growth [3]	growth [4]	growth [5]	growth [6]	growth [7]	growth [8]
Cc1ccc(NS(=O)(=O)c2ccc3c(c2)C(=O)CC(c2ccc(C(=O)C(C)C)cc2)N3)cc1C (stereo not given)	39.8%	65.6%	58.3%	70.5%	37.4%	54%	89.9%	71.9%
O=c1ssc(Cl)c1-c1ccccc1	95.7%	114%	98.4%	95.2%	89.3%	93.5%	104%	113%
CC1O[C@@H](OC2[C@H](OC(=O)/C=C/c3ccc(O)c(O)c3)C(COC3O[C@H](C)C(O)C(O)[C@@H]3O)O[C@@H](OCCc3ccc(O)c(O)c3)[C@H]2O)[C@@H](O)C(O)[C@H]1O (stereo not given in full)	83.1%	98.8%	103%	108%	98.2%	103%	99.4%	99.3%
Cc1cc(C(=O)c2ccccc2)c(C)c2c1[nH]c1ccc(Cl)cc12	63.5%	5.82% (active)	-25.4% (active)	26.3%	13.1%	5.1% (active)	21.8%	0.781% (active)
COc1nc(N(C)O)nc(N(C)O)n1	30.3%	12.4%	49.8%	34.6%	15%	7.23% (active)	9.13% (active)	24.5%
COc1cc(/C=C/C(=O)c2c(C)nc3ccccc3c2/C=C/c2ccc(C)cc2)cc(OC)c1OC	19%	35.6%	11.1%	3.22% (active)	17.1%	-70.3% (active)	-21.3% (active)	13.2%
COc1ccc(-c2nc3sccn3c2-c2cc(-c3cc(OC)c(OC)c(OC)c3)on2)cc1	51.9%	98.6%	102%	105%	88.5%	85.5%	98.2%	90.5%
FC(F)(F)c1cc(Nc2ccc3cc(OCCCN4CCOCC4)ccc3n2)ccc1Cl	26%	87.9%	35%	-13.7% (active)	6.85% (active)	14.5%	-18.5% (active)	16.7%
CCc1c2c(nc3ccc(OC(=O)OCc4ccc(B5OC(C)(C)C(C)(C)O5)cc4)cc13)-c1cc3c(c(=O)n1C2)COC(=O)[C@]3(O)CC	7.4% (active)	13.2%	-28.3% (active)	5.3% (active)	2.63% (active)	14.5%	2.03% (active)	0.859% (active)
Cc1c(C(=O)NC(Cc2ccccc2)C(O)C(=O)NCc2ccc(F)cc2)[nH]c2ccccc2c1=O (stereo not given)	102%	108%	101%	114%	104%	104%	118%	102%
COc1cc(N=Nc2ccc(N)cc2)c(OC)cc1N=Nc1ccccc1.[Cl][Zn][Cl]	88.2%	93.5%	98.7%	105%	85.6%	101%	98.9%	105%
C(=N\Nc1ncc(-c2cc3cc4c(cc3o2)OCO4)s1)/c1ccco1	35.2%	48.6%	69%	2.26% (active)	13.7%	-13.6% (active)	62.7%	15.8%
CCc1ccccc1-n1c(N)c(C#N)c(-c2ccc(N(C)C)cc2)c(C#N)c1=O	80%	85.5%	100%	93%	94.9%	94.1%	104%	97.6%
O=C(COc1ccc(/C=C2\Oc3ccccc3C2=O)cc1)Nc1nc2ccccc2s1	91.4%	46.2%	65%	96.3%	120%	87.3%	107%	-28.7% (active)
CCOc1ccccc1-c1cc(-c2cccs2)c(C#N)c(=O)[nH]1	26.7%	85.6%	31.2%	80.9%	37.1%	92.3%	92.2%	83.9%
CC/C=C\CCC/C=C1/C(=O)C=C[C@@H]1C/C=C\CCCC(=O)O	55.3%	32.3%	5.08% (active)	9.71% (active)	20.2%	-30.2% (active)	68.2%	32%
Cc1ccc(C(=O)CSc2nc(-c3ccc(Br)cc3)c(C#N)c(=O)[nH]2)cc1	93%	94%	93.2%	92.2%	101%	95.9%	101%	97.4%
CCCCCCCCCCCCCCCCCCOc1ccc(CC(=O)OCC[N+]2(C)CCCC2)cc1	95.5%	123%	100%	95%	90.9%	92%	104%	101%
CC1(C)CC(=O)C2=C(C1)N(c1ccc(OC(F)(F)F)cc1)C(N)=C(C#N)C2c1ccc(Cl)cc1 (stereo not given)	79.1%	109%	93.1%	101%	86%	68.4%	94.7%	86.9%
C=C(C)[C@@H]1CC[C@]2(C)[C@H](CC=C3[C@@H]4CC(C)(C)CC[C@]4(C(N)=O)CC[C@]32C)[C@@]1(C)CCC#N	10.4%	17.7%	17.7%	22.1%	6.71% (active)	9.92% (active)	44.7%	20.7%
Cn1cc(-c2csc(-c3ccccc3)n2)c2cccnc21	-45.4% [100 µM] (active)	-39.4% [100 µM] (active)	-45.2% [100 µM] (active)	-34.1% [100 µM] (active)	-44.7% [100 µM] (active)	-76.9% [100 µM] (active)	-79.3% [100 µM] (active)	-68.6% [100 µM] (active)
Cc1ccc(-c2cc(-c3cccnc3)[nH]c(=O)c2C#N)cc1	95.6%	111%	103%	102%	94.7%	115%	102%	101%
O=c1c2c3c(sc2n2c(-c4cn(-c5ccccc5)nc4-c4ccc(Cl)cc4)nnc2n1Cc1ccccc1)CCCC3	81.8%	103%	103%	110%	75.4%	92.6%	99.1%	103%
Cc1ccc(/C=C/c2c(C(=O)/C=C/c3ccc(C(F)(F)F)cc3)c(C)nc3ccccc23)cc1	-13.1% (active)	-30.6% (active)	-87.9% (active)	-43.2% (active)	-14.4% (active)	-56.8% (active)	-74.3% (active)	-70% (active)
O=c1[nH][n+](-c2ccc(Cl)cc2)no1	26.9%	91.8%	30.8%	40.8%	58.4%	84.5%	32.4%	31.3%
C=C1C(=O)O[C@H]2[C@H]1CC/C(CNC(=O)/C=C/c1ccc(Cl)cc1Cl)=C\CC[C@@]1(C)O[C@@H]21	-61.2% (active)	-53.1% (active)	4.95% (active)	-51.6% (active)	-59.9% (active)	-73.9% (active)	-93.3% (active)	20%
Cc1ccc(C(=O)COc2cccc(/C=C3\Oc4ccccc4C3=O)c2)cc1	50.3%	124%	90.2%	123%	116%	94.2%	108%	100%
O=c1c2c3c(sc2n2c(-c4cc(-c5ccccc5)nn4-c4ccccc4)nnc2n1Cc1ccccc1)CCCC3	72.5%	97.4%	85.2%	83.2%	68.3%	55.4%	98.8%	84.1%
COc1ccc(-c2nc3c(N)c(CO)c(C)nc3o2)cc1	90.9%	118%	103%	118%	86.1%	103%	87%	96.5%
CCN1C(=O)N(CC)C2Nn3c(s/c(=C\c4cccc([N+](=O)[O-])c4)c3=O)=NC21 (stereo not given)	59.5%	58.5%	-36.8% (active)	36.4%	35%	23.6%	87.7%	26.7%
